From PubChem
An excerpt weighted towards active compounds, which were near 4.1% of everything screened.
DAX1 inh-1: inhibitors of human orphan nuclear receptor DAX1 (NR0B1). hit rate 0.99% among 340,000. inhibition, % at 6.75 µM. P51843. HEK293 Gal4-DAX1 luciferase reporter, luminescence;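 active = inhibition above the mean over all tested compounds plus 3 SD, cut at about 4.2% in these data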;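 note: 0% = DAX1-transfected cells with DMSO and 100% = empty-vector control cells with DMSO; inhibition shows as a rise in luminescence from relieved DAX1 repression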
ssDAF-12 act: S. stercoralis DAF-12 activation, primary screen | HEK293 ssDAF-12/GRIP1 lit1-tk-luc reporter, luminescence; % of 3 µM dafachronic acid response | activation, % at 6.8 µM | hit rate 1% among 370,000 | AID 652126;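 active = activation above the mean over all tested compounds plus 3 SD, cut at about 0.9% in these data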;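 note: 0% = DMSO-only wells and 100% = 3 µM delta7-dafachronic acid wells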
DAX1 inh-2: blocks DAX1 repression of SF-1 activated StAR promoter | hit rate 1.1% among 370,000 | AID 652010 | inhibition, % at 6.8 µM | HEK293T StAR-luciferase reporter, SF-1/DAX-1 repression relief;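 active = inhibition above the mean over all tested compounds plus 3 SD, cut at about 3.6% in these data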;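 note: 0% = DAX-1 cells with DMSO and 100% = cells lacking DAX-1 with DMSO; higher inhibition means more luminescence from relief of DAX-1 repression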
hcDAF12 agonist: H. contortus DAF-12 activation, primary screen. HEK293 hcDAF-12 lit1-tk-luc reporter, luminescence; 0% DMSO, 100% Δ7-dafachronic acid. activation, % at 6.8 µM. hit rate 1.4% among 370,000;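 active = activation above the mean of all tested compounds plus 3 SD, cut at about 5.5% in these data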;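 note: 100% = response to 3 µM Δ7-dafachronic acid high control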
hgDAF-12 ag: activates the H. glycines DAF-12 receptor ligand-binding domain; hit rate 1.8% among 370,000; HEK293 GAL4-hgDAF12 UAS-luciferase reporter, agonist luminescence; normalized to butyrate control; activation, % at 6.8 µM;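 active = activation above a cutoff set at the mean of all screened compounds plus 3 SD, cut at about 10% in these data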;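 note: 0% = DMSO wells and 100% = sodium butyrate wells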
hgDAF12 ag: hgDAF-12 agonism, confirmation assay; shares compounds with hgDAF-12 ag; HEK293 GAL4-hgDAF12 luciferase reporter, agonist mode; percent of butyrate response; activation, % at 6.8 µM; hit rate 80% among 3,300;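 active = mean activation over triplicate wells above the hit cutoff derived from the earlier primary screen, cut at about 11% in these data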;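 note: 0% = DMSO low control and 100% = 2 mM sodium butyrate high control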
LXRb DAF12 ctr: activates human LXR-beta, counter-screen for DAF-12 agonists; shares compounds with hgDAF-12 ag; HEK293 Gal4-LXR luciferase reporter, 24 h; activation, % at 6.8 µM; 3,300 tested, under 10 active; AID 743051;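 active = mean activation of the triplicate above a set limit carried over from the primary screen, none filed active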
Target sequence (P55055 whole entry, looked up, the tested form may be a part): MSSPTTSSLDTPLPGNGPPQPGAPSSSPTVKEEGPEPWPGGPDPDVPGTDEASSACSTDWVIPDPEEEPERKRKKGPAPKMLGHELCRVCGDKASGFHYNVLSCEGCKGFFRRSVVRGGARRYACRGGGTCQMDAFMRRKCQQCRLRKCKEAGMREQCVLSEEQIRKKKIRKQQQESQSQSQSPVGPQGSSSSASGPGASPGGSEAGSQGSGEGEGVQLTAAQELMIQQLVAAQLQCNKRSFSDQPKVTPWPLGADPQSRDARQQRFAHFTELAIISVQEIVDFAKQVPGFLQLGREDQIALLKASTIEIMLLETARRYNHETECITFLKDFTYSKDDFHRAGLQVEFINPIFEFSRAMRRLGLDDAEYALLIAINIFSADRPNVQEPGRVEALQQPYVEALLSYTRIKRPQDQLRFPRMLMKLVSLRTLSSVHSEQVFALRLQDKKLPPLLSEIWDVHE
Starred values were filed as active, the others as inactive.

`CS(=O)(=O)c1ccc2nc(NC(=O)c3cccs3)sc2c1` gave DAX1 inh-1 -2.0, ssDAF-12 act 0.6, DAX1 inh-2 4.0*, hcDAF12 agonist 6.3*, hgDAF-12 ag 14.8*, hgDAF12 ag 16.4* and LXRb DAF12 ctr 0.8.
`CC(=O)Nc1ccc(OCC[n+]2cccc(C(N)=O)c2)cc1` gave ssDAF-12 act -1.2, DAX1 inh-2 0.0, hcDAF12 agonist -0.8, hgDAF-12 ag 19.7*, hgDAF12 ag -0.3 and LXRb DAF12 ctr 0.0.
For Cc1cc(C)c(NC(=O)CNC(=O)CSc2nnc(N)s2)c(C)c1 the results were DAX1 inh-1 -0.7, ssDAF-12 act -0.8, DAX1 inh-2 0.1, hcDAF12 agonist -1.6 and hgDAF-12 ag 4.8.
Screening CC(=O)NC(c1cccc(F)c1)c1nc(-c2csc3ccccc23)cs1 (stereo unspecified) returned ssDAF-12 act -0.5, DAX1 inh-2 -0.1, hcDAF12 agonist -1.1 and hgDAF-12 ag -2.2.
O=C(NCc1ccccc1)[C@H]1CCCN1C(=O)[C@H]1CCCN1C(=O)c1cccc2ccccc12 was read as ssDAF-12 act -0.9, DAX1 inh-2 -1.0, hcDAF12 agonist -2.0 and hgDAF-12 ag -0.4.
COc1cccc2sc3cc(NCCCN4CCOCC4)ccc3c(=O)c12 was read as DAX1 inh-1 -0.8, ssDAF-12 act -1.9, DAX1 inh-2 -0.1, hcDAF12 agonist -0.9 and hgDAF-12 ag -3.8.
Screening COC[C@@H]1CCCN1c1cccc2c1S(=O)(=O)N(C1CC1)CCCO2 returned ssDAF-12 act -1.0, DAX1 inh-2 -0.2, hcDAF12 agonist -0.8 and hgDAF-12 ag -1.5.
For O=C(Nc1ccc(N2CCCC2)cc1)c1ccc2ccccc2c1 the results were DAX1 inh-1 1.4, ssDAF-12 act 0.3, DAX1 inh-2 3.0, hcDAF12 agonist 1.8, hgDAF-12 ag 16.1*, hgDAF12 ag 12.2* and LXRb DAF12 ctr 0.8.
`O=C(/C=C/c1ccccc1)NCCC1=CCCCC1` gave DAX1 inh-1 0.5, ssDAF-12 act -1.1, DAX1 inh-2 1.9, hcDAF12 agonist -1.3, hgDAF-12 ag 14.1*, hgDAF12 ag 12.0* and LXRb DAF12 ctr 0.7.
For CCc1ccc(C(=O)CN2CCSC2=N)cc1 the results were DAX1 inh-1 1.5, ssDAF-12 act 0.7, DAX1 inh-2 3.4, hcDAF12 agonist 5.6*, hgDAF-12 ag 19.8*, hgDAF12 ag 16.6* and LXRb DAF12 ctr 0.7.
`O=S1(=O)c2ccc(N3CCCC3)cc2Oc2ccccc2CN1Cc1cn(Cc2cccc(F)c2)nn1` gave ssDAF-12 act -1.1, DAX1 inh-2 -1.5, hcDAF12 agonist 0.0 and hgDAF-12 ag -6.6.
O=C(Nc1ccc2c(c1)CCC2)c1cc(F)cc(F)c1 was read as DAX1 inh-1 2.3, ssDAF-12 act -0.3, DAX1 inh-2 4.1*, hcDAF12 agonist 0.4, hgDAF-12 ag 14.2*, hgDAF12 ag 12.5* and LXRb DAF12 ctr 0.4.
For COc1cc(C=O)ccc1OCc1cccc(Br)c1 the results were DAX1 inh-1 1.5, ssDAF-12 act -1.0, DAX1 inh-2 0.3, hcDAF12 agonist 0.2, hgDAF-12 ag 13.6*, hgDAF12 ag 9.7 and LXRb DAF12 ctr 0.3.
Screening O=C(OCc1cccnc1)C1=Cc2ccccc2OC1 returned DAX1 inh-1 -0.9, ssDAF-12 act -1.2, DAX1 inh-2 0.6, hcDAF12 agonist -1.3, hgDAF-12 ag 14.4*, hgDAF12 ag 3.4 and LXRb DAF12 ctr 0.1.
`CC(=O)OCc1cc(-c2nc3ccccc3[nH]c2=O)nn1-c1ccc(Cl)cc1` gave DAX1 inh-1 -1.1, ssDAF-12 act 0.4, DAX1 inh-2 0.3, hcDAF12 agonist 2.0 and hgDAF-12 ag 2.8.
For Clc1ccccc1-c1nnc(-c2ccccc2Cl)o1 the results were DAX1 inh-1 1.8, ssDAF-12 act -0.6, DAX1 inh-2 3.5, hcDAF12 agonist 4.9, hgDAF-12 ag 14.8*, hgDAF12 ag 17.2* and LXRb DAF12 ctr 0.6.
COC(=O)C1=C(NC(=O)c2ccc(Br)cc2)CCS1 was read as DAX1 inh-1 -0.3, ssDAF-12 act 0.7, DAX1 inh-2 0.4, hcDAF12 agonist 2.8 and hgDAF-12 ag 4.7.
